Rows were chosen to be rich in hits. Some 4.7% of all compounds tested hit in one or more screens of this group.
Efflux pump inh: inhibitors of Candida efflux pumps in yeast, primary screen, S. cerevisiae, Nile Red, multiplex; inhibition, % at 10 µM; AID 485275, 2010; S. cerevisiae Candida pump triplex; 330,000 tested, 0.44% active;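 active = plate passing quality check with inhibition over a set limit, or well fluorescence over plate mean plus 4 SD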;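 also: Nile Red retained in pooled yeast measured as flow cytometry median fluorescence; 0% = buffer negative control and 100% = Enniatin B positive control; higher means more Nile Red kept so more efflux inhibition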
PABP polyA inh: PABP poly(A) RNA binding inhibitors, primary screen, biochemical, fluorescence polarization, uHTS | 290,000 tested, 1% active | Polyadenylate-binding protein 1 (Homo sapiens), P11940 | inhibition, % at 35 µM | AID 2014, 2009;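 also: calls also rest on retests at 20 µM and on dose response follow-up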
eIF4H inh: human eIF4H binding inhibitors, primary screen, translation initiation inhibitor project, biochemical, uHTS, fluorescence polarization | AID 2012, 2009 | Eukaryotic translation initiation factor 4H (Homo sapiens), Q15056 | inhibition, % at 35 µM | eIF4H fluorescence polarization binding assay | 290,000 tested, 0.94% active;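 also: calls also rest on retests at 20 µM and on dose response follow-up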
ALR H2O2 inh: inhibitors of human ALR sulfhydryl oxidase, primary screen, biochemical, H2O2 detection, HRP-luminol luminescence, single point; 290,000 tested, 3.8% active; FAD-linked sulfhydryl oxidase ALR (Homo sapiens), P55789; AID 485317, 2010; inhibition, % (concentration not given with the values); purified ALR, DTT oxidation;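 active = mean replicate inhibition above about 79%, with every replicate also reaching it, limit read from the data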
Target sequence (P55789 whole entry, looked up): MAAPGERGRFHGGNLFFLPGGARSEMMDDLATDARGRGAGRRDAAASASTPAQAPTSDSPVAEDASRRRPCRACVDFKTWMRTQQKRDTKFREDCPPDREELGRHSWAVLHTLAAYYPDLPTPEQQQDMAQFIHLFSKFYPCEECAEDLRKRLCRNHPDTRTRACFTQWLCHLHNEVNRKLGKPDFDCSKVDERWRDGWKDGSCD
PABP1 MLLE inh: inhibitors of PABP1 MLLE–PAM2 peptide binding, primary screen, biochemical, fluorescence polarization, FITC-PAM2, GST-MLLE; inhibition, % at 20 µM; Polyadenylate-binding protein 1 (Homo sapiens), P11940; 360,000 tested, 0.36% active; in the data active = inhibition above about 35%, passing the limit was not always enough;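 also: plate controls were DMSO wells with GST-MLLE for no effect and wells lacking GST-MLLE protein for full effect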
SUMO HTRF inh: inhibitors of in vitro SUMOylation cascade, primary screen, biochemical, HTRF, uHTS. SUMO-conjugating enzyme UBC9 (Homo sapiens), P63279. HTRF SUMOylation assay, SAE1/SAE2 + UBC9. inhibition, % at 35 µM. 290,000 tested, 0.36% active. AID 2006, 2009; in the data active = inhibition above about 50%, passing the limit was not always enough
Target sequence (P63279 whole entry, looked up): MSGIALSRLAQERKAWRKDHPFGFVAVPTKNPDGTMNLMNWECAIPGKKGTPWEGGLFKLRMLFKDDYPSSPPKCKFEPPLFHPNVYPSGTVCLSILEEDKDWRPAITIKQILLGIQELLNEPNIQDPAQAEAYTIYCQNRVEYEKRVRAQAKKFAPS
Starred values were filed as active, the others as inactive; ? = inconclusive; nt = no result shown; ! = not confirmed by another sample. Unless noted, no rule for the calls is given here.

SMILES	Efflux pump inh	PABP polyA inh	eIF4H inh	ALR H2O2 inh	PABP1 MLLE inh	SUMO HTRF inh
Cc1nc(SCC(=O)Nc2nc3ccccc3s2)n[nH]1	0	-2	-11	-12	7	6
COc1cc(C(=O)Nc2ccc(N3CCCS3(=O)=O)cc2)c([N+](=O)[O-])cc1OC	0	nt	nt	-17	0	nt
CC(C)c1ccc(NC2CCCN(C(=O)c3ccnn3C)C2)cc1 (stereo not given)	0	-7	-11	?	-1	2
O=C(O)c1cc(NCc2ccc3c(c2)OCO3)ccc1N1CCOCC1	0	15	-4	79*	10	-1
Cn1cc(/C=N/NC(=O)c2ccc(C#N)cc2F)c2ccccc21	0	69*	4	-1	3	20
CSc1nc2ccc3nc(NC(=O)c4cccs4)sc3c2s1	0	-14	-19	1	-34	-2
CSc1ncc(Cl)c(C(=O)Nc2ccccc2Br)n1	0	-2	-7	-23	-2	-4
Cn1c(=O)[nH]c(=O)c2c1nc(Br)n2CC(O)COc1ccccc1 (stereo not given)	0	6	7	9	21	13
O=C1NC(c2ccc(Br)cc2)=N/C1=C/c1ccco1	0	4	?	-5	-2	51*
O=C(CSc1ccccn1)Nc1cccc2ccccc12	0	59*	1.8*	-16	-75	5
O=C(Nc1cc2nn(-c3ccccc3)nc2cc1Cl)c1ccco1	0	58*	28*	nt	-17	38
N=C1/C(=C\c2ccc(OC(=O)c3ccco3)cc2)C(=O)N=C2SC(N3CCCCC3)=NN12	0	17	13	10	-26	14
O=C1Nc2ccccc2Cc2ccccc21	nt	nt	nt	nt	0	nt
FC(F)(F)c1cccc(N2CCC(N=CN3CCCCCC3)=N2)c1	0	-14	7	51	-12	-17
CC(Sc1ccc2c(c1)OCCO2)C(=O)Nc1ccc2c(c1)OCO2 (stereo not given)	0	10	7	nt	22	17
Cc1ccc(OCCn2c(SCCO)nc3c(N)ncnc32)cc1	0	4	15	-2	-9	11
CN1CCN(C(=S)NC(=O)c2ccc(S(=O)(=O)N3CCOCC3)cc2)CC1	0	-1	-6	-11	40*	8
COc1cccc(CNc2ccc3[nH]c(=O)[nH]c3c2)c1OCc1ccc(F)cc1	0	6	0	?	21	11
Cc1ccc(N2NC(=O)/C(=C\c3cc4c(cc3[N+](=O)[O-])OCO4)C2=O)cc1C	0	3	105	94*	8	27
COc1ccc(NC(=O)CC(=O)Nc2ccc(OC)cc2OC)c(OC)c1	0	5	-6	-26	-35	-10
COCCOC(=O)C1=C(C)NC2=C(C(=O)CCC2)C1c1ccc(N(C)C)cc1 (stereo not given)	0	2	5	100*	2	19
Fc1ccc2cnc(CCO[C@H]3CCCCO3)cc2c1	0	nt	nt	-3	-1	nt
Cc1ccc(CN2C(=O)CC(Nc3ccc(N4CCOCC4)cc3)C2=O)cc1 (stereo not given)	1	19	-2	99*	12	-1
CC(=O)NS(=O)(=O)c1ccc(NC(=O)c2cc(-c3ccc(C)cc3)nc3ccccc23)cc1	0	3	1	98*	11	-5
Cn1c(C2CCCCC2)nc2cc(N)ccc21	0	-3	13	89*	20	6
SMILES	Efflux pump inh	PABP polyA inh	eIF4H inh	ALR H2O2 inh	PABP1 MLLE inh	SUMO HTRF inh
CO[C@@]12[C@@H]3N[C@@H]3CN1C1=C(C(=O)C(N)=C(C)C1=O)[C@@H]2COC(N)=O	nt	nt	nt	nt	2	nt
CNc1ccc(/C=C\CCCO)cn1	nt	nt	nt	nt	-4	nt
Cc1cc(O)ccc1Nc1nc2ccccc2nc1Nc1ccc(O)cc1C	0	75*	24*	43	-91	24
Cn1c(CSc2nc3ccccc3s2)n[nH]c1=S	0	2	-16	98*	5	-5
CC1C(=O)NN=C1C(=O)N/N=C\c1ccc(O)cc1O (stereo not given)	0	-5	43	98*	10	89*
C=CCc1cc(OC)ccc1OCC(O)CN1CCN(c2ccc(OC)cc2)CC1 (stereo not given)	0	32	-2	79*!	0	-18
Cc1ccc(OCC(O)CN2CC3(C)CC2CC(C)(C)C3)cc1 (stereo not given)	2	52*	13*	nt	4	-2
Cc1ccc2c(CN3CCC(C(N)=O)CC3)cc(=O)oc2c1C	0	-3	-13	95*	-6	7
Cc1cc(C(=O)CCC(=O)Nc2cccc(F)c2)c(C)s1	nt	nt	nt	nt	15	nt
O=C(c1cc(COc2ccc(F)c(F)c2)on1)N1CCN(C/C=C/c2ccccc2)CC1	nt	5	1	nt	13	-18
COc1ccc(-c2nc(CSCC(=O)NCc3ccco3)c(C)o2)cc1	0	-38	-2	99*	25	28
COCc1cc(C)nc(OCC(=O)N/N=C/c2ccc(OC)c(O)c2)c1C#N	0	-1	2	99*	-19	10
Cc1cccc(N2CCN(C(=O)C3CCN(S(=O)(=O)c4c(C)noc4C)CC3)CC2C)c1 (stereo not given)	0	7	2	98*	-4	3
Cc1c(NC(=S)NC(=O)Cc2ccccc2)cccc1C(=O)O	0	-5	-1	-1	16	3
S=C(NCC1CCCO1)N1CCN(Cc2ccccc2Cl)CC1 (stereo not given)	0	8	4	-6	-117	-2
Cc1ccccc1N1CCN(C(=O)c2cc(C3CC3)nn2-c2ccccc2)CC1	0	nt	nt	0	-5	nt
Cc1ccc(S(=O)(=O)N2CCN(S(=O)(=O)N3CCCCC3)CC2)c(C)c1	0	0	0	100*	-11	-10
Cn1ncc2c(Nc3ccc(O)cc3)nc(Cl)nc21	0	6	-4	91*	14	12
COc1cccc(-c2nc(CS(=O)(=O)CC(=O)NCCc3cc(OC)ccc3OC)c(C)o2)c1	0	-3	0	99*	1	15
CCOC(=O)C(C)N1C(=O)S/C(=C\c2ccc(-c3ccccc3C(=O)O)o2)C1=O (stereo not given)	0	72*	101*	1	-6	34
COc1ccc(-c2nc(CS(=O)(=O)CC(=O)NCCCN3CCN(C)CC3)c(C)o2)cc1	0	9	-6	99*	-11	18
CN1C(=O)NC(c2ccc(O)cc2)C2=C1CN(c1ccccc1)C2=O (stereo not given)	0	-7	0	-5	0	18
O=C(CSc1nc(C2CC2)nc2ccccc12)N1CCc2ccccc21	nt	nt	nt	nt	3	nt
CN(CCO)c1nc(N)c2c(N)nc3c(c2c1C#N)CC(=O)N3Cc1cccs1	0	0	27	-11	1	101*
CCc1ccc2cc3c(cc2n1)C(=O)c1ccccc1-3	nt	nt	nt	nt	-4	nt

Screens: PubChem, several laboratories
